The results in this text go back to PubChem BioAssay (NCI).

Compounds without any hit were thinned out: in the full panel of roughly 79,000, 15% have a hit. Values without a mark were called inactive. The source made the active and inactive calls. No stated cut-off is given here; in the data, active means growth inhibition above about 70%; inactive means the rest.

Assay [1] can be described thus: NCI Yeast Anticancer Drug Screen. Data for the rad50 strain (AID 155).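 Further: 0% = growth of vehicle-only cultures of the same strain.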 The conditions noted are these: S. cerevisiae rad50 strain growth inhibition, hits give high values. In outline:
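Relative growth inhibition (compound vs vehicle) was measured in yeast with a defined repair-gene alteration.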

Assay [2] is described as follows: NCI Yeast Anticancer Drug Screen. Data for the mec2-1 strain (AID 157). The conditions noted are these: S. cerevisiae mec2-1 strain, hits give high values. In a few lines: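 Growth inhibition is read against vehicle-treated controls after compound exposure of the mec2-1 yeast strain, which is defective in DNA damage repair or cell cycle control.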
Assay [3] is described as follows: NCI Yeast Anticancer Drug Screen. Data for the sgs1 mgt1 strain (AID 161).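 Further: 0% = growth of cultures given vehicle only.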 The conditions noted are these: S. cerevisiae sgs1 mgt1 strain, hits give high values. In outline: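 This yeast growth screen uses a strain with defined DNA-repair lesions; compound-treated growth is compared with vehicle-treated growth.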
Assay [4] can be described thus: NCI Yeast Anticancer Drug Screen. Data for the cln2 rad14 strain (AID 165).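 Further: 0% = growth equal to vehicle treated cultures.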 The conditions noted are these: S. cerevisiae cln2 rad14 strain, hits give high values. In outline:
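Growth inhibition, relative to vehicle-treated controls, is the read-out. The test organism is a yeast strain with defined genetic alterations, cln2 rad14.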

A short description of assay [5]: NCI Yeast Anticancer Drug Screen. Data for the bub3 strain (AID 167). The conditions noted are these: S. cerevisiae bub3 mutant strain, hits give high values. In a few lines: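 Screening used yeast with an engineered genetic alteration affecting cell cycle control. Compound-exposed cultures were compared with vehicle cultures, and reduced growth was taken as inhibition.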

The nature of assay [6]: NCI Yeast Anticancer Drug Screen. Data for the mlh1 rad18 strain (AID 175). The conditions noted are these: S. cerevisiae mlh1 rad18 strain growth inhibition, hits give high values. In a few lines:
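Cells of a genetically altered yeast strain, deficient in DNA damage repair, were treated with compound. Their growth was then compared with that of vehicle-treated cultures to give inhibition.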

Where [7] appears, read: at 5.0 µM (retest, dose inferred, filed as 0.5).
The mark [8] stands for this setting: at 50.0 µM (retest, dose inferred, filed as 5.0).

In the case of `Nc1nc(N)c(-c2ccc(Cl)c(Cl)c2)c(CCc2ccc(CNC(=O)c3cccc(S(=O)(=O)F)c3)cc2)n1`, the growth inhibition in assay [1] (setting [7]) is -3%; in assay [1] (setting [8]), 96% (active); in assay [1] (at 50.0 µM), 62.7%; in assay [2] (setting [7]), -1%; in assay [2] (setting [8]), 99% (active); in assay [2] (at 50.0 µM), 59.2%. The growth inhibition in assay [3] (setting [7]) is 7%; in assay [3] (setting [8]), 99% (active); in assay [3] (at 50.0 µM), 45.9%; in assay [4] (setting [7]), -10%; in assay [4] (setting [8]), 97% (active); in assay [4] (at 50.0 µM) it was 54.6%. In addition, the growth inhibition in assay [5] (setting [7]) was -9%; in assay [5] (setting [8]) it was 98% (active); in assay [5] (at 50.0 µM) it was 47.4%; in assay [6] (setting [7]) it was 30%; in assay [6] (setting [8]), 98% (active); in assay [6] (at 50.0 µM), 54%.
`[O]=[Sb]([OH])([OH])[c]1ccc(NC2OC(CO)C(O)C(O)C2O)cc1` (stereo unspecified): the growth inhibition in assay [1] (setting [7]) is 0%; in assay [1] (setting [8]) it was -6%; in assay [1] (at 50.0 µM), 6.45%; in assay [2] (setting [7]), 0%; in assay [2] (setting [8]) it was -2%; in assay [2] (at 50.0 µM) it was 5.65%. For the same molecule, the growth inhibition in assay [3] (setting [7]) was -1%; in assay [3] (setting [8]), -20%; in assay [3] (at 50.0 µM) it was -13.8%; in assay [4] (setting [7]), 0%; in assay [4] (setting [8]), -12%; in assay [4] (at 50.0 µM) it was -0.2%. Moreover, the growth inhibition in assay [5] (setting [7]) was 2%; in assay [5] (setting [8]) it was -1%; in assay [5] (at 50.0 µM) it was 91.8% (active); in assay [6] (setting [7]) it was 1%; in assay [6] (setting [8]), -3%; in assay [6] (at 50.0 µM), -10.4%.
Regarding `CCOC(=O)C(Cl)Cl`, the growth inhibition in assay [1] (setting [7]) is -1%; in assay [1] (setting [8]) it was 0%; in assay [1] (at 50.0 µM), -32.4%; in assay [2] (setting [7]), 3%; in assay [2] (setting [8]) it was -2%; in assay [2] (at 50.0 µM) it was -2.7%. The growth inhibition was 0% in assay [3] (setting [7]); -2% in assay [3] (setting [8]); -5.25% in assay [3] (at 50.0 µM); -2% in assay [4] (setting [7]); -4% in assay [4] (setting [8]); -39.8% in assay [4] (at 50.0 µM). Further, the growth inhibition in assay [5] (setting [7]) is 1%; in assay [5] (setting [8]) it was -5%; in assay [5] (at 50.0 µM), -18.3%; in assay [6] (setting [7]), 2%; in assay [6] (setting [8]) it was -2%; in assay [6] (at 50.0 µM), 33.4%.
Turning to `BrP(NC1CCCCCC1)(c1ccccc1)(c1ccccc1)c1ccccc1`, the growth inhibition was 43% in assay [1] (setting [7]); 97% (active) in assay [1] (setting [8]); 98.5% (active) in assay [1] (at 50.0 µM); 39% in assay [2] (setting [7]); 99% (active) in assay [2] (setting [8]); 99.3% (active) in assay [2] (at 50.0 µM). Also, the growth inhibition in assay [3] (setting [7]) was 47%; in assay [3] (setting [8]), 98% (active); in assay [3] (at 50.0 µM), 99.2% (active); in assay [4] (setting [7]) it was 12%; in assay [4] (setting [8]), 97% (active); in assay [4] (at 50.0 µM) it was 98.7% (active). For the same molecule, the growth inhibition in assay [5] (setting [7]) is 25%; in assay [5] (setting [8]) it was 98% (active); in assay [5] (at 50.0 µM), 99% (active); in assay [6] (setting [7]), 65%; in assay [6] (setting [8]), 98% (active); in assay [6] (at 50.0 µM) it was 99% (active).
Take `Cc1sc(Cc2ccccc2)nc1-c1ccc(N=Cc2ccc(N(CCCl)CCCl)cc2)cc1`: the growth inhibition in assay [1] (setting [7]) was 20%; in assay [1] (setting [8]) it was 95% (active); in assay [1] (at 50.0 µM), 96.2% (active); in assay [2] (setting [7]) it was 2%; in assay [2] (setting [8]), 98% (active); in assay [2] (at 50.0 µM), 93.8% (active). In addition, the growth inhibition in assay [3] (setting [7]) was -108%; in assay [3] (setting [8]), 98% (active); in assay [3] (at 50.0 µM) it was 96% (active); in assay [4] (setting [7]) it was -1%; in assay [4] (setting [8]), 90% (active); in assay [4] (at 50.0 µM), 93.6% (active). The growth inhibition in assay [5] (setting [7]) is 2%; in assay [5] (setting [8]), 96% (active); in assay [5] (at 50.0 µM), 89% (active); in assay [6] (setting [7]), 58%; in assay [6] (setting [8]), 97% (active); in assay [6] (at 50.0 µM) it was 96.2% (active).
For the molecule `CN(C)c1ccc(C2N(Cc3ccc(N(CCCl)CCCl)cc3)CCCN2Cc2ccc(N(CCCl)CCCl)cc2)cc1`, the growth inhibition is 1% in assay [1] (setting [7]); 86% (active) in assay [1] (setting [8]); 52.5% in assay [1] (at 50.0 µM); -18% in assay [2] (setting [7]); 55% in assay [2] (setting [8]); 5.2% in assay [2] (at 50.0 µM). Further, the growth inhibition is -1% in assay [3] (setting [7]); 79% (active) in assay [3] (setting [8]); 76.7% (active) in assay [3] (at 50.0 µM); -1% in assay [4] (setting [7]); 65% in assay [4] (setting [8]); -6.3% in assay [4] (at 50.0 µM). For the same molecule, the growth inhibition in assay [5] (setting [7]) is 0%; in assay [5] (setting [8]) it was 95% (active); in assay [5] (at 50.0 µM), 3.5%; in assay [6] (setting [7]), -1%; in assay [6] (setting [8]), 99% (active); in assay [6] (at 50.0 µM) it was 32.9%.
Consider `CC(=O)OCC12CCC(C)=CC1OC1C(O)C(OC(C)=O)C2(C)C12CO2` (stereo unspecified), for which the growth inhibition in assay [1] (setting [7]) was 99% (active); in assay [1] (setting [8]), 99% (active); in assay [1] (at 50.0 µM), 92.7% (active); in assay [2] (setting [7]), 98% (active); in assay [2] (setting [8]) it was 100% (active); in assay [2] (at 50.0 µM) it was 94.5% (active). Also, the growth inhibition is 98% (active) in assay [3] (setting [7]); 99% (active) in assay [3] (setting [8]); 93.7% (active) in assay [3] (at 50.0 µM); 99% (active) in assay [4] (setting [7]); 99% (active) in assay [4] (setting [8]); 92.8% (active) in assay [4] (at 50.0 µM). Moreover, the growth inhibition in assay [5] (setting [7]) is 97% (active); in assay [5] (setting [8]) it was 99% (active); in assay [5] (at 50.0 µM), 92.8% (active); in assay [6] (setting [7]), 99% (active); in assay [6] (setting [8]) it was 99% (active); in assay [6] (at 50.0 µM) it was 92.5% (active).
